# According to article PMC8384837, “Expanding the binding specificity for RNA recognition by a PUF domain”:
# Molecular target: PUM1 PUF domain R1-RWT (Homo sapiens, UniProt Q14671 828-1176, S863R;R864W;Q867T)
# Assay: yeast three-hybrid, YBZ-1, SC-Leu-His + 0.5 mM 3-AT, 4 days
# Settings: tags: N-Gal4 AD-HA kept; label: inside an RPR1-promoter hybrid RNA with tandem MS2 sites; ssRNA
# Procedure, shortened: (§1)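 The interaction score is the log change in how often each variant appears, from input to selection. Frequencies came from PCR-amplified, Illumina-sequenced repeat regions of Pumilio-1 PUF domain libraries grown in strain YBZ-1 (LexA–MS2 coat fusion, HIS3 reporter) alongside matching RNA elements. Input plates were SC-Leu and selection plates were SC-Leu-His + 0.5 mM 3-AT, each for four days, and the log2 calculation used a pseudocount of 1 where a variant was absent.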
# PUM1 PUF domain R1-RWT, sequence (Q14671 828-1176 S863R/R864W/Q867T): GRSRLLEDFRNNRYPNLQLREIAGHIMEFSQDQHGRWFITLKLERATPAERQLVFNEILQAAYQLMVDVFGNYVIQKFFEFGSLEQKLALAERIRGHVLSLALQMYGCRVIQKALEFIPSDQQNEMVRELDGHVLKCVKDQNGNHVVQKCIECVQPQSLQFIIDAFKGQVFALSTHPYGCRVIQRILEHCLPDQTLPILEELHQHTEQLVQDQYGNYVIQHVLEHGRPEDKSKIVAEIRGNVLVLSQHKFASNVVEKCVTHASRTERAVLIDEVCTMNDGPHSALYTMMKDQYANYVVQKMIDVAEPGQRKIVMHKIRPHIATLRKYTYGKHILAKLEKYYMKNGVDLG
row,Sequence,binding signal
1,GGCUAGAACUAGUGGAUCCCCCGGCGCCCGGCGGCUCGAGCCCGGGUAAGUGUAAAUCGUCUGCAUGCCGCCGGGCGCCAUGCCUGCAGGUCGACUCUAGAAAACAUG,5.45 log2 enrichment (interaction score)
2,GGCUAGAACUAGUGGAUCCCCCGGCGCCCGGCGGCUCGAGCCCGGGUAAGUGUAAAUGGUCUGCAUGCCGCCGGGCGCCAUGCCUGCAGGUCGACUCUAGAAAACAUG,0.98 log2 enrichment (interaction score)
3,GGCUAGAACUAGUGGAUCCCCCGGCGCCCGGCGGCUCGAGCCCGGGUAAGUGUAAAUUGUCUGCAUGCCGCCGGGCGCCAUGCCUGCAGGUCGACUCUAGAAAACAUG,4.77 log2 enrichment (interaction score)

# Molecular target: PUM1 PUF domain R7-RNK (Homo sapiens, UniProt Q14671 828-1176, S1079R;E1083K)
# Assay: as above
# Settings: tags: N-Gal4 AD-HA kept; label: inside an RPR1-promoter hybrid RNA with tandem MS2 sites; ssRNA
# Procedure, shortened: as §1
# PUM1 PUF domain R7-RNK, sequence (Q14671 828-1176 S1079R/E1083K): as the sequence (Q14671 828-1176 S863R/R864W/Q867T) above, with R36S, W37R, T40Q, S252R, E256K counted along it
row,Sequence,binding signal
1,GGCUAGAACUAGUGGAUCCCCCGGCGCCCGGCGGCUCGAGCCCGGGUAAGUGUAAAUAGUCUGCAUGCCGCCGGGCGCCAUGCCUGCAGGUCGACUCUAGAAAACAUG,2.47 log2 enrichment (interaction score)
2,GGCUAGAACUAGUGGAUCCCCCGGCGCCCGGCGGCUCGAGCCCGGGUAAGUAUAAAUAGUCUGCAUGCCGCCGGGCGCCAUGCCUGCAGGUCGACUCUAGAAAACAUG,2.99 log2 enrichment (interaction score)
3,GGCUAGAACUAGUGGAUCCCCCGGCGCCCGGCGGCUCGAGCCCGGGUAAGUCUAAAUAGUCUGCAUGCCGCCGGGCGCCAUGCCUGCAGGUCGACUCUAGAAAACAUG,3.45 log2 enrichment (interaction score)
